Data on 4 compounds can be found in PubChem BioAssay (EPA / NIEHS).

The nature of test [1]: ATG_GLI_CIS: Attagene CIS-FACTORIAL HepG2 Assay for human Zinc Finger Protein GLI1 (AID 2282945). As to conditions: HepG2, Attagene cis-factorial reporter mRNA, GLI element; actives raise or lower the signal. A digest of the protocol:
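HepG2 cells transiently transfected with cis-promoter multiplexed reporter units report endogenous transcription factor activity. After 24 h chemical exposure, reporter mRNA was quantified by RT-PCR, 6-FAM labelling, HpaI digestion and capillary electrophoresis, with bidirectional fitting against DMSO.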

The nature of test [2]: ATG_GRE_CIS: Attagene CIS-FACTORIAL HepG2 Assay for human Glucocorticoid Response Elements (GRE) (AID 2282947). As to conditions: HepG2 GRE cis-reporter, Attagene multiplex mRNA; actives raise or lower the signal. A digest of the protocol:
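Cells (HepG2) bearing transfected cis-promoter reporter transcription units were treated with chemical for 24 hours. Reporter mRNA was measured via RT-PCR with capillary electrophoresis, and activity was fitted in both directions relative to DMSO.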

Test [3] can be described thus: ATG_ISRE_CIS: Attagene CIS-FACTORIAL HepG2 Assay for human Interferon Regulatory Factor 1 (IRF1) binding to an Interferon-Stimulated Response Element (ISRE) (AID 2282948). As to conditions: HepG2 ISRE cis-reporter (Attagene), mRNA transcription readout; actives raise or lower the signal. A digest of the protocol:
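Uses HepG2 liver cells transfected with cis-regulated reporters and measures mRNA 24 h post-dosing through RT-PCR, primer-extension labelling and capillary electrophoresis, with DMSO as negative control.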

The nature of test [4]: ATG_M_32_CIS: Attagene CIS-FACTORIAL HepG2 Assay for M32 Transcription Factor (Internal Marker) (AID 2282949).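 Note: background control marker of the multiplexed CIS panel rather than a real target.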 As to conditions: HepG2 Attagene cis-factorial M32 reporter, mRNA; actives raise or lower the signal. The gist of the method: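 HepG2 transfectants (cis-regulated reporter transcription units) dosed 24 h. Reporter mRNA by RT-PCR plus CE, analysed as gain or loss relative to DMSO.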

The nature of test [5]: ATG_M_06_CIS: Attagene CIS-FACTORIAL HepG2 Assay for M06 Transcription Factor (Internal Marker) (AID 2282950). As to conditions: HepG2 Attagene CIS-FACTORIAL M06 internal marker reporter; actives raise or lower the signal. A digest of the protocol:
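HepG2 cells transiently transfected with cis-regulated multiple reporter transcription units were exposed to chemical for 24 h; reporter mRNA was quantified by RT-PCR, 6-FAM primer labelling, HpaI digestion and capillary electrophoresis, fitted bidirectionally against DMSO.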

Test [6] addresses Hypoxia-inducible factor 1-alpha (Homo sapiens) (UniProt Q16665). As to the kind of experiment: ATG_HIF1a_CIS: Attagene CIS-FACTORIAL HepG2 Assay for human Hypoxia Inducible Factor 1 (HIF1A) (AID 2282951). As to conditions: HepG2 Attagene cis-factorial HIF1a reporter transcription; actives raise or lower the signal. A digest of the protocol: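 Endogenous-TF cis reporter readout, human HepG2 cells, 24 h incubation; mRNA detected via RT-PCR and capillary electrophoresis fluorescence; DMSO-normalised bidirectional fitting.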

Test [7] deals with Hepatocyte nuclear factor 6 (Homo sapiens) (UniProt Q9UBC0). Put plainly: ATG_HNF6_CIS: Attagene CIS-FACTORIAL HepG2 Assay for human Hepatocyte Nuclear Factor 6 (HNF6) (AID 2282952). As to conditions: HepG2 Attagene cis-factorial HNF6 reporter transcription; actives raise or lower the signal. A digest of the protocol: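 Readout: fluorescent reporter-transcript fragments resolved by capillary electrophoresis after RT-PCR, reflecting endogenous factor activity in transfected HepG2. Exposure 24 h. Gain or loss of signal fitted bidirectionally against DMSO.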
Chain of Hepatocyte nuclear factor 6 (Homo sapiens) (Q9UBC0 whole entry, looked up, the tested form may be a part): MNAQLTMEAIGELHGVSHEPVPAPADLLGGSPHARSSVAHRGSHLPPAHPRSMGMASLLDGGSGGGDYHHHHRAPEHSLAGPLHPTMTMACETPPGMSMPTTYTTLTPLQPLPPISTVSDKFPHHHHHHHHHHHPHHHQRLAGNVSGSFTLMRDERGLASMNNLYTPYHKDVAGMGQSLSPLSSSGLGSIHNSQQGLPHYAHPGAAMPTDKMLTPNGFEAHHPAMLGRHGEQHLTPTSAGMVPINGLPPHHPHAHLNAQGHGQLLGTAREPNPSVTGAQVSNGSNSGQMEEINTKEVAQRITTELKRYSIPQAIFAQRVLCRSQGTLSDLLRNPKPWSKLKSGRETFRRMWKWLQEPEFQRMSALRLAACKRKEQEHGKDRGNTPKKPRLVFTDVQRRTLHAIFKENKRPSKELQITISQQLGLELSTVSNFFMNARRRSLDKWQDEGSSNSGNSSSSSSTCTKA

The target in test [8] is Heat shock factor protein 1 (Homo sapiens) (UniProt Q00613). Put plainly: ATG_HSE_CIS: Attagene CIS-FACTORIAL HepG2 Assay for human Heat Shock Transcription Factor 1 (HSE) (AID 2282953). As to conditions: HepG2 HSE cis-reporter, Attagene RNA transcription; actives raise or lower the signal. The gist of the method:
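HepG2 cells transiently transfected with multiple reporter transcription units under cis-regulatory promoter control, measuring endogenous transcription factor activity. After 24 h chemical exposure, reporter mRNA quantified by RT-PCR, fluorescent labelling, HpaI digestion and capillary electrophoresis; bidirectional fit versus DMSO.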

The nature of test [9]: ATG_MRE_CIS: Attagene CIS-FACTORIAL HepG2 Assay for human Metal Responsive Element (MRE) (AID 2282954). As to conditions: HepG2 MRE cis-reporter transcription, Attagene multiplex; actives raise or lower the signal. The gist of the method:
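Cells were transfected with cis-promoter reporter transcription units, then dosed for 24 h. RNA was reverse-transcribed, amplified, fluorescently labelled and resolved by capillary electrophoresis, and activity was fitted in both directions relative to DMSO.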

Test [10] can be described thus: ATG_PBREM_CIS: Attagene CIS-FACTORIAL HepG2 Assay for human Phenobarbital-responsive Enhancer Module (PBREM) (AID 2282955). As to conditions: HepG2 PBREM cis-reporter, Attagene multiplexed transcription; actives raise or lower the signal. A digest of the protocol: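 Readout: reporter mRNA, fluorescent RT-PCR fragments separated by capillary electrophoresis. System: HepG2 transiently transfected with cis-regulated reporter units. Exposure: 24 h. Analysis: bidirectional, DMSO baseline.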

Test [11] deals with Paired box protein Pax-6 (Homo sapiens) (UniProt P26367). As to the kind of experiment: ATG_Pax6_CIS: Attagene CIS-FACTORIAL HepG2 Assay for human Paired Box 6 (PAX6) (AID 2282956). As to conditions: HepG2 CIS-FACTORIAL PAX6 reporter transcription, RNA readout; actives raise or lower the signal. The gist of the method:
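DMSO-referenced bidirectional fits of reporter mRNA fluorescence; HepG2 with transient cis-promoter MRTUs, 24 h post-dose, RT-PCR plus capillary electrophoresis detection.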

A short description of test [12]: ATG_PXRE_CIS: Attagene CIS-FACTORIAL HepG2 Assay for human Pregnane X Receptor Element (PXRE) (AID 2282957). As to conditions: HepG2 Attagene CIS-FACTORIAL PXRE reporter, mRNA; actives raise or lower the signal. The gist of the method: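 Read-out: fluorescence of reporter-specific RT-PCR products resolved by capillary electrophoresis, fitted bidirectionally relative to DMSO. Human HepG2 liver cells carried transfected cis-promoter reporter units and were exposed to chemicals for 24 h.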

Test [13] in a line: ATG_RORE_CIS: Attagene CIS-FACTORIAL HepG2 Assay for human RAR-related Orphan Receptor Element (RORE) (AID 2282959). As to conditions: HepG2 Attagene cis-factorial RORE reporter, mRNA; actives raise or lower the signal. A digest of the protocol:
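Measured here: transcript induction of a cis-regulated reporter in HepG2 cells transiently transfected via FuGene 6. After 24 h, RNA was processed by RT-PCR and fluorescent capillary electrophoresis; DMSO defined baseline activity.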

Test [14] in a line: ATG_Sox_CIS: Attagene CIS-FACTORIAL HepG2 Assay for human SRY-box transcription factor (SOX) (AID 2282960). As to conditions: HepG2 Attagene cis-factorial SOX reporter, mRNA; actives raise or lower the signal. The gist of the method:
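Using transiently transfected HepG2 cells, reporter transcription driven by cis elements was assessed 24 h after dosing. Signal was fluorescence of capillary-separated RT-PCR products, with DMSO defining baseline activity.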

The target in test [15] is Transcription factor Sp1 (Homo sapiens) (UniProt P08047). Put plainly: ATG_Sp1_CIS: Attagene CIS-FACTORIAL HepG2 Assay for human Specificity Protein 1 (Sp1) (AID 2282961). As to conditions: HepG2 Sp1 cis-reporter transcription, actives raise or lower the signal. A digest of the protocol: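 After transient transfection of HepG2 cells with cis-promoter reporter units and 24 h chemical treatment, reporter transcripts were quantified by RT-PCR and capillary electrophoresis fluorescence. Gain- and loss-of-signal fitted against DMSO.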
Chain of Transcription factor Sp1 (Homo sapiens) (P08047 whole entry, looked up): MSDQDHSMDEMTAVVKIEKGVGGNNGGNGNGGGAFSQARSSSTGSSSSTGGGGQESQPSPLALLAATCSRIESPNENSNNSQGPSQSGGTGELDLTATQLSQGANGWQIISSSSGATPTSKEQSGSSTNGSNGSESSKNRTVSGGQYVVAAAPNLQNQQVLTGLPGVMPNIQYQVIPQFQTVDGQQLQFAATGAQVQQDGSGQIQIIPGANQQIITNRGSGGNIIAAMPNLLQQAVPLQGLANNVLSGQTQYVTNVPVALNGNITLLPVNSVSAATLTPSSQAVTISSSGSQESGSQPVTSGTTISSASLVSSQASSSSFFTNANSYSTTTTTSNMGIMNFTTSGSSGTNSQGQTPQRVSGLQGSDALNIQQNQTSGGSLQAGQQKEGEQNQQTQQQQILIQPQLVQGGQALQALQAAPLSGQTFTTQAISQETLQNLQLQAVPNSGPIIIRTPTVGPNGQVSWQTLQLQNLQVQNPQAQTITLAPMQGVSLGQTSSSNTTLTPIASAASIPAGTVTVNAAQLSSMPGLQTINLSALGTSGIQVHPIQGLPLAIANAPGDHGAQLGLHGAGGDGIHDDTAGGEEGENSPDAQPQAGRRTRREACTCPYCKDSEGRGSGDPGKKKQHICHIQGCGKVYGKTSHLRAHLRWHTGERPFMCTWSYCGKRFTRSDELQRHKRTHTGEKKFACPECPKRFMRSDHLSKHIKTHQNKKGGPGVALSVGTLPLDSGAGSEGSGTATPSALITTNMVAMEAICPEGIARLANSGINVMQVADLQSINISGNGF

A short description of test [16]: ATG_SREBP_CIS: Attagene CIS-FACTORIAL HepG2 Assay for human Sterol Regulatory Element Binding (SREBP) (AID 2282962). As to conditions: HepG2 Attagene cis-factorial SREBP reporter, mRNA; actives raise or lower the signal. The gist of the method:
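In this cis-format assay, HepG2 liver cells express reporters controlled by promoter elements responsive to native transcription factors. Exposure lasts 24 h; reporter mRNA fluorescence from capillary electrophoresis gives the signal, fitted bidirectionally against DMSO.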

Test [17] deals with Signal transducer and activator of transcription 3 (Homo sapiens) (UniProt P40763). Put plainly: ATG_STAT3_CIS: Attagene CIS-FACTORIAL HepG2 Assay for human Signal Transducer and Activator of Transcription 3 (STAT3) (AID 2282963). As to conditions: HepG2, Attagene cis-factorial STAT3 reporter transcription; actives raise or lower the signal. A digest of the protocol:
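HepG2, MRTU-transfected, 24 h dosing. RNA → RT → PCR → FAM label → HpaI → CE. Bidirectional fit vs DMSO.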

Test [18] addresses Bile acid receptor (Homo sapiens) (UniProt Q96RI1). Put plainly: ATG_IR1_CIS: Attagene CIS-FACTORIAL HepG2 Assay for human Nuclear Receptor Subfamily 1 Group H Member 4 (NR1H4), IR1 submotif (AID 2282946). As to conditions: IR1 reporter transcription, actives raise or lower the signal. The gist of the method: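 Readout: reporter transcript levels by RT-PCR with fluorescent capillary electrophoresis, from HepG2 cells transiently transfected with multiplexed cis-regulated reporters and dosed 24 h. Gain- or loss-of-signal fitted versus DMSO negative control.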

The nature of test [19]: ATG_PPRE_CIS: Attagene CIS-FACTORIAL HepG2 Assay for human Peroxisome Proliferator-activated Response Element (PPRE) (AID 2282958). As to conditions: HepG2 PPRE cis-element reporter, Attagene transcription factor profiling; actives raise or lower the signal. A digest of the protocol: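 After human HepG2 hepatoma cells were transiently transfected with cis-promoter reporter constructs, they were exposed to test chemicals for 24 hours. Reporter RNA was then reverse-transcribed, PCR-amplified, FAM-labeled, HpaI-digested and quantified by capillary electrophoresis.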

A short description of test [20]: ATG_TA_CIS: Attagene CIS-FACTORIAL HepG2 Assay for human TA Basal Promoter (AID 2282964). As to conditions: HepG2 Attagene CIS-factorial TA basal promoter reporter; actives raise or lower the signal. A digest of the protocol:
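HepG2 cells transiently transfected with multiplexed cis-promoter reporter units, dosed 24 h. Reporter mRNA measured by RT-PCR, 6-FAM labelling, HpaI digestion and capillary electrophoresis; bidirectional fit versus DMSO baseline, serving as background control.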

Molecules are shown by their SMILES. Activity calls are given as the source filed them. Rule for the calls: active = hit-call score of the fitted dose curve at least 0.9, where 1 is the maximum; inactive = score below 0.9.

Chain of Paired box protein Pax-6 (Homo sapiens) (P26367 whole entry, looked up): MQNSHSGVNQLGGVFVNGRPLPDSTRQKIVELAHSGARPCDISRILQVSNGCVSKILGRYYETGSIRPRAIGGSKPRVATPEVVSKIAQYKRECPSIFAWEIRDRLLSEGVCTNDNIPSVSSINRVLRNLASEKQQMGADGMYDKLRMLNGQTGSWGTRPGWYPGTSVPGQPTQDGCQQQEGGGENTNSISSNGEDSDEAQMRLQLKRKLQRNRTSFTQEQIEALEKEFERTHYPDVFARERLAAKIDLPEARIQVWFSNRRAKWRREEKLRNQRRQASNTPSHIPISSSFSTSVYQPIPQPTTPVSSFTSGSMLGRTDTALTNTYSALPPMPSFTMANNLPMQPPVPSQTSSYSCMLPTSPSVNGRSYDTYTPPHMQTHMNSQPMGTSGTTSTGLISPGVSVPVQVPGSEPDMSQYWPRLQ
Chain of Heat shock factor protein 1 (Homo sapiens) (Q00613 whole entry, looked up): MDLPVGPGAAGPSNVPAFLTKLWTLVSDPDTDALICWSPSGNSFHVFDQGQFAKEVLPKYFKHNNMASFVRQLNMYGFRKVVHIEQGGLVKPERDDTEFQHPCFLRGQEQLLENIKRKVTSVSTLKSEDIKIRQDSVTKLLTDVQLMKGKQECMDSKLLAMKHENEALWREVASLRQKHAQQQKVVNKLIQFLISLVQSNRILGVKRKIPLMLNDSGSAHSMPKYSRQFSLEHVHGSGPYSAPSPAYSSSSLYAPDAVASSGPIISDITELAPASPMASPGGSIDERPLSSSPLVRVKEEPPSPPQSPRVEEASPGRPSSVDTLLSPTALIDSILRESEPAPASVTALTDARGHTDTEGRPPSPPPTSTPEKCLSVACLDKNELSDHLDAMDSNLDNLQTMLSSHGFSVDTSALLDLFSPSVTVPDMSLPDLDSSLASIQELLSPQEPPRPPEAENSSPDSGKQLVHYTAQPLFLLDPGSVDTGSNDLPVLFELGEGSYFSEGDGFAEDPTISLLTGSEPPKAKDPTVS
Chain of Signal transducer and activator of transcription 3 (Homo sapiens) (P40763 whole entry, looked up): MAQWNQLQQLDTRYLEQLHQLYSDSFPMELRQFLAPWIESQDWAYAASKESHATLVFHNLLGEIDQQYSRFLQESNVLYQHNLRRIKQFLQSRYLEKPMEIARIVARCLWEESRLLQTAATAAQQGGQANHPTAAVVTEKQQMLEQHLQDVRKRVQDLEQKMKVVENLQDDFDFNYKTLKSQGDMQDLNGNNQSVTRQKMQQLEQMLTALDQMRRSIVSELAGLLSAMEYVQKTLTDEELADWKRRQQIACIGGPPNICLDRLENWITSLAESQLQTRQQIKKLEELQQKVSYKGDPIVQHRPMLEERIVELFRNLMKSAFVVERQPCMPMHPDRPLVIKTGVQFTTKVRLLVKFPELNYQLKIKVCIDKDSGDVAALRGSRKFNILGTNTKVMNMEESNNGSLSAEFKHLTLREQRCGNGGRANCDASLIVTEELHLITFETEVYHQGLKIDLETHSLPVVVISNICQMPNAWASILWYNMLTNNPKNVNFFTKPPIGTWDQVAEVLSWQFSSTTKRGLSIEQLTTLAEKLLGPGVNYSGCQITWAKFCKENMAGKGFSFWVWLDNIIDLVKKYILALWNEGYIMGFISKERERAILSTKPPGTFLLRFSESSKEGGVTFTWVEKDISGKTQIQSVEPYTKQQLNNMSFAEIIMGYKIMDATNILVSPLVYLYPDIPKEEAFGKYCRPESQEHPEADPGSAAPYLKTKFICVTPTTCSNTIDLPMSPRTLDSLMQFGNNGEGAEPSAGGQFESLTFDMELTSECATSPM
Chain of Bile acid receptor (Homo sapiens) (Q96RI1 whole entry, looked up): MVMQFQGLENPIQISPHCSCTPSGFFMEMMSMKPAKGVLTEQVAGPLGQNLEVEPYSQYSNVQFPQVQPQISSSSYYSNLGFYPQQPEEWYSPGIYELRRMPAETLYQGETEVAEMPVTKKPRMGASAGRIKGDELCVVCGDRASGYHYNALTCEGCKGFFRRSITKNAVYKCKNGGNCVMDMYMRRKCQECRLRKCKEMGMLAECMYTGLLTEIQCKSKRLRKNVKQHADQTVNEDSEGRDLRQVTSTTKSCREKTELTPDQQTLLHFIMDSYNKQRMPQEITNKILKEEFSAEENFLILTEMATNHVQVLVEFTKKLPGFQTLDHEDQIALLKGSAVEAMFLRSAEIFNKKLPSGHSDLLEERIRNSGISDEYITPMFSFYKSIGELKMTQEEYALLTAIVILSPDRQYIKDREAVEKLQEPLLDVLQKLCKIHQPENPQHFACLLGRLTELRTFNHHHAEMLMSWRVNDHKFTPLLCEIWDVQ
Chain of Hypoxia-inducible factor 1-alpha (Homo sapiens) (Q16665 whole entry, looked up): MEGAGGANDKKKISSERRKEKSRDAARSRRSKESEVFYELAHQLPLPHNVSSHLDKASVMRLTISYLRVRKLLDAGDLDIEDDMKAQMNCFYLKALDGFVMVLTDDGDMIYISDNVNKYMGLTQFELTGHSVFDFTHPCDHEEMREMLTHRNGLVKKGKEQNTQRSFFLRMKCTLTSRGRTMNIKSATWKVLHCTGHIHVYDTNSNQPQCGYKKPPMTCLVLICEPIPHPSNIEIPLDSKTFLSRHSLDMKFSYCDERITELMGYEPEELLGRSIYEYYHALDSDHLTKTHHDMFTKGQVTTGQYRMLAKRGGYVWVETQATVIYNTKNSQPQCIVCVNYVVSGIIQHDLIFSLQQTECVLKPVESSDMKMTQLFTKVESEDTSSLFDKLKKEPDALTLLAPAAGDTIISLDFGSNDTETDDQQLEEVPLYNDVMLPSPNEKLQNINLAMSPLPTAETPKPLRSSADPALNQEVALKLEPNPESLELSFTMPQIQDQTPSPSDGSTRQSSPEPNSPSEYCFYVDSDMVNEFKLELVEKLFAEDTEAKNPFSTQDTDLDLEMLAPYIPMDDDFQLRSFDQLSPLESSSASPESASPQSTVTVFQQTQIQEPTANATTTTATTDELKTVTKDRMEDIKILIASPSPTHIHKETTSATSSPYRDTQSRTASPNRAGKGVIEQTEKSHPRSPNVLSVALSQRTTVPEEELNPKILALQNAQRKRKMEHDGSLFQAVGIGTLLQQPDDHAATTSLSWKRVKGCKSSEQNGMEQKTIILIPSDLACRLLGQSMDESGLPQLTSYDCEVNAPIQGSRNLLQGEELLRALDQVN

As to `CCCCC1C(=O)N(c2ccccc2)N(c2ccccc2)C1=O`, the result in test [1], in test [2], in [3], in [4], in test [5] and in test [6] was inactive. In addition, the compound was called inactive in test [7], in test [8], in test [9], in test [10], in [11] and in test [13]. Besides, the call in test [14], in test [15], in [16] and in test [17] was inactive. Besides, the AC50 in test [12] is 1.44 µM (active).
`CCOB(OCC)OCC`: the compound was classed as inactive in test [1], in test [18], in test [3], in [4], in test [5] and in test [7]. For the same compound, the compound was classed as inactive in test [8], in test [11], in test [12], in test [19], in test [13] and in test [14]. For the same compound, the result in test [15], in [16], in test [17] and in test [20] was inactive.
On to `Cc1ccccc1CCO`, for which the outcome in test [1], in [18], in test [3], in test [4], in test [7] and in test [8] was inactive. Further, the outcome in test [11], in test [19], in test [13], in [15], in [16] and in test [17] was inactive. In [12], the AC50 was 26.6 µM (active).
Regarding `CCC1(C)C(=O)N(Cl)C(=O)N1Cl` (stereo not drawn), the outcome in test [1], in [2], in test [4], in [5], in [6] and in test [7] was inactive. Besides, the outcome in test [10], in test [19], in test [15], in test [16] and in test [17] was inactive. In addition, the AC50 in test [3] is 49.4 µM (active); in [8], 52.1 µM (active); in test [9], 61.4 µM (active); in test [11], 49.8 µM (active); in test [12] it was 58.6 µM (active); in [14], 37.9 µM (active).
